Screening data (PubChem)
CCHF vOTU inh = CCHFV vOTU protease inhibition. Pep-AMC fluorescence. inhibition, % at 11.5 µM. actives 0.55% (n = 370,000). AID 651958
GDH-TPI inh = GDH-TPI coupled enzyme inhibition counter-screen | AID 588335 | actives 1.2% (n = 360,000) | inhibition, % at 4.8 µM | GDH-TPI coupled enzyme counterscreen, NADH absorbance
Vc quorum ag = induces V. cholerae light production without autoinducers; V. cholerae BH1578 lux reporter, luminescence, 6 h; activation, % at 18.7 µM; actives 0.16% (n = 350,000); AID 588436; in the data active = activation mostly above about 9.7%, no sharp cut-off
FBA Mtb inh = Mtb fructose-bisphosphate aldolase inhibition; P9WQA3; purified M. tuberculosis FBA, fluorescence read-out; inhibition, % at 1 µM; actives 2.3% (n = 360,000); AID 588726; in the data active = inhibition above about 27%
Target sequence (P9WQA3 whole entry, looked up): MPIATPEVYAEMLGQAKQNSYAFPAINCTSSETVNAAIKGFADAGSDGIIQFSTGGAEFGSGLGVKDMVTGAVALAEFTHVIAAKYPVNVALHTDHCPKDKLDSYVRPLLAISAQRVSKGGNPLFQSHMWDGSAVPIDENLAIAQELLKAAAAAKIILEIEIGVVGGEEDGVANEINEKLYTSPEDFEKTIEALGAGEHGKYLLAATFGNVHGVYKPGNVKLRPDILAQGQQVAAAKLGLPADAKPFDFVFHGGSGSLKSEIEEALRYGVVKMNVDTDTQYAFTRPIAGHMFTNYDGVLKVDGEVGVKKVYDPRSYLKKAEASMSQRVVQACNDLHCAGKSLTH
Each line names hits and unclear results; the compound was inactive in the other large screens. In the library only some 3.9% were active in any assay of this set; here they are far more common. Cut-off read from the data, not from the text of the source, unless noted: active = inhibition above about 30%; inactive = the rest.

Nn1c(SCC(=O)Nc2ccc(N3CCOCC3)cc2)nnc1-c1ccccc1F	none
COc1ccc(C2C(C(=O)N3CCCCC3)c3ccccc3C(=O)N2C)cc1 (centres undefined)	none
CCNc1nc(C)cc(COC)c1C#N	FBA Mtb inh 126.8
Clc1ccc(CNCCCSc2ncccn2)cc1Cl	none
CCCCNC(=O)Nc1nnc(-c2ccccc2)o1	none
Cc1ccc2cc(CN(C(=O)c3cccs3)c3ccccc3)c(=O)[nH]c2c1	none
CCOC(=O)c1n[nH]n(-c2cc(Cl)cc(Cl)c2)c1=O	none
O=C1CS/C(=N/N=C/c2c[nH]c3ccccc23)N1	GDH-TPI inh 34.7
Cc1ccc2c(C)c(C(=O)NCC(C)(C)N3CCOCC3)oc2c1C	none
Cc1ccc(/C=N/NC(=O)c2c[nH]c3ccccc23)s1	GDH-TPI inh 49 (no result: Vc quorum ag)
COc1ccc(Cn2nnnc2C(c2cccnc2)N2CCN(c3ccc(O)cc3)CC2)cc1 (centres undefined)	none
CC(=O)c1ccc(NC(=O)/C(=C\c2cccs2)NC(=O)c2ccco2)cc1	GDH-TPI inh 33
Cc1cccc(OCC(=O)NCC(=O)N/N=C/c2ccc([N+](=O)[O-])cc2)c1	none
CC(CC(=O)c1ccccc1)=NCC(O)CN=C(C)CC(=O)c1ccccc1 (centres undefined)	GDH-TPI inh 54.9
Cc1ccc(C(=O)Cc2ccccc2)o1	none
C/C(=N\NC(=O)c1cc(C)oc1C)c1ccc(C)c([N+](=O)[O-])c1	none
O=C(CSc1nc(-c2ccco2)cc(C(F)(F)F)n1)NCC1CCCO1 (centres undefined)	GDH-TPI inh 31
COCCNC(=S)N/N=C(\C)c1ccccc1O	GDH-TPI inh 31
COCCNc1oc(COc2cccc(C)c2)nc1C#N	none
c1ccc(N=Nc2ccc(C3=NCCO3)cc2)cc1	GDH-TPI inh 35.9
CC(C)NC(=O)C1(C)CN(S(C)(=O)=O)CC(=O)N1Cc1cccc(C(F)(F)F)c1 (centres undefined)	none (no result: GDH-TPI inh, Vc quorum ag, FBA Mtb inh)
COc1ccc(C=NNC(=O)c2cc(C)oc2C)cc1O	GDH-TPI inh 30.7
CN(C)c1ccc(Cc2cc3c(O)ccc(O)c3cc(Cc3ccc(N(C)C)cc3)c2=O)cc1	CCHF vOTU inh 33.9
CCOc1ccc(-c2cc(C(=O)NCC3CCCO3)c3ccccc3n2)cc1 (centres undefined)	none
CNc1ccc(/C=C(\CCC(=O)O)c2nc3ccccc3s2)cc1[N+](=O)[O-]	GDH-TPI inh 35
CCOC(=O)Cc1c(C)nc2c(-c3ccccc3)c(C)[nH]n2c1=O	none
CC(Sc1nc(N)cc(N)n1)C(=O)NCC1CCCO1 (centres undefined)	none
COc1cc(/C=N/NC2=NS(=O)(=O)c3ccccc32)ccc1OC(C)=O	GDH-TPI inh 34
COc1ccc(Oc2coc3c(CN4CCOCC4)c(O)ccc3c2=O)cc1	none
O=C(/C=C/c1ccc([N+](=O)[O-])cc1)Nc1cccc(S(=O)(=O)NC2=NCCCCC2)c1	GDH-TPI inh 41 (no result: Vc quorum ag)
O=C(NCC(c1ccco1)N1CCOCC1)c1ccc(C(F)(F)F)cc1 (centres undefined)	none
COc1cc(C2NC(=O)NC(C)=C2C(=O)OC2CCCCC2)cc(Cl)c1O (centres undefined)	FBA Mtb inh 184
O=C(N/N=C\c1ccc(O)c([N+](=O)[O-])c1)C1COc2ccccc2O1 (centres undefined)	GDH-TPI inh 70
COc1ccc(C(=O)/C(=C\c2ccco2)N2C=CC=CC2=C(C#N)C#N)cc1	GDH-TPI inh 51 (no result: CCHF vOTU inh)
BrC(=C\c1ccccc1)/C=N/Nc1ccc2nncn2n1	GDH-TPI inh 32
COC(=O)c1c(N)n(Cc2ccc(OC)cc2)c2nc3ccccc3nc12	FBA Mtb inh 159.0
COc1ccc(C(=O)N(CN2CCCC2=O)c2nccs2)cc1OC	GDH-TPI inh 46
COc1cc2c(ccc3c4cc(OC)c(OC)cc4c[n+](C)c23)cc1O	none
CC(=O)Nc1ccc(NC(=O)COc2ccc(-c3ccc(C#N)cc3)cc2)cc1	none
CNc1cnc(-c2cccc(C(=O)N3CCOCC3)c2)cn1	FBA Mtb inh 134.8
Cc1cccn2c(=O)nc(SCC(=O)c3ccc(Cl)cc3)nc12	Vc quorum ag 89.3
Cc1ccc(S(=O)(=O)N2CCc3ccccc3CC2)cc1	none
CCCCSCc1nc2nc(Cl)c(Cl)nc2[nH]1	GDH-TPI inh 34.5
CC(C)(C)c1cc2ncnc(N3CCCCC3)c2s1	none (no result: CCHF vOTU inh)
CCn1c2ccccc2c2cc(C=Nn3c(-c4ccccc4C)n[nH]c3=S)ccc21	none (no result: GDH-TPI inh, Vc quorum ag, FBA Mtb inh)
O=C(COC(=O)c1ccc([N+](=O)[O-])s1)NCc1ccccc1	none
Cc1c(CC(=O)N2CCC(C(=O)O)CC2)c(=O)oc2cc3c(cc12)CCC1(CCCCC1)O3	GDH-TPI inh 41, FBA Mtb inh active
Cn1c(O)c(C=Nc2ccccc2)c(=O)n(C)c1=O	GDH-TPI inh 46
COc1ccc(C(=O)N2CCCCC2)cc1S(=O)(=O)Nc1cccc(C(=O)O)c1	none
Cn1c(-c2ccc3c(c2)OCO3)cnc1NCc1ccccc1Cl	none
CCN1CCN(c2cc(C)c3cc(NC(=O)c4cc(OC)cc(OC)c4)ccc3n2)CC1	GDH-TPI inh 34
CC(=O)Nc1cccc(-c2cc3c(c4c2ccn4C)C2CCC3O2)c1 (centres undefined)	FBA Mtb inh 161 (no result: GDH-TPI inh, Vc quorum ag)
COc1ccc(NC(=O)CSc2nnc(-c3cc(C)[nH]n3)n2N)cc1OC	none
CCCCCCNC(=O)c1c(O)c2cccc3c2n(c1=O)CCC3	Vc quorum ag 17
NS(=O)(=O)c1cc2c(cc1Cl)NCNS2(=O)=O	Vc quorum ag 23.8
CCCCc1cc(=O)oc2c(CN(C)C)c(O)ccc12	none (no result: FBA Mtb inh)
COc1ccc(NC(=O)CN2C(=O)c3ccccc3S2(=O)=O)cc1OC	none
Cc1c(CC(=O)N2C[C@H]3C[C@@H](C2)c2cccc(=O)n2C3)c(=O)oc2c(C)c(O)ccc12	FBA Mtb inh active
N#CCCN1CCN(C(=S)c2ccc(-c3cccc(Cl)c3)o2)CC1	GDH-TPI inh 39
Cc1ccc(N(CC(N)=O)C2SC(=O)N(C)C2=O)cc1 (centres undefined)	none
COc1ccccc1NS(=O)(=O)c1ccc(C(=O)OCC(=O)NCc2ccco2)cc1	none (no result: Vc quorum ag)
CC1=CC(C)(C)NC(=S)N1c1cccc2cc(S(=O)(=O)O)ccc12	none
CCn1cc(/C=C(\NC(=O)c2ccccc2F)C(=O)N2CCN(C)CC2)c2ccccc21	GDH-TPI inh 39
CCOC(=O)c1nnc2cc(C)nn2c1C	none
COCCCNC(=O)C1CCC(=O)N1Cc1ccccc1Cl (centres undefined)	none
CC(c1nc2scc(-c3ccccc3)c2c(=O)[nH]1)N1CCN(CC(=O)NC2CC2)CC1 (centres undefined)	none
O=C(CN1C(=O)/C(=C/c2ccccc2)SC1=S)NC1CCS(=O)(=O)C1 (centres undefined)	none
Cc1cc(C(=O)N/N=C/c2c(C)n(C)c3ccccc23)n[nH]1	GDH-TPI inh 57
COc1ccc(CCn2c(=N)c(C(=O)NCc3ccco3)cc3c(=O)n4ccccc4nc32)cc1OC	none
CCOC(=O)Cn1c(C)cc(COC)c(C#N)c1=O	none
COCCNc1oc(/C=C/c2ccc(F)cc2)nc1S(=O)(=O)c1ccccc1	none
O=C(O)C(=Cc1ccccc1)Cc1ccccc1	none
CC(=O)c1ccc(-c2nc3ccccc3n2C)o1	FBA Mtb inh active
